Assay outcomes (PubChem)
Shown are actives, neighbours in structure and some others; about 2.4% of the full set was active somewhere.
MEKK2mut PB1 HTS = MEK5 binding signal on mutant MEKK2 PB1, primary screen, biochemical, multiplex bead flow cytometry, Alexa488-MEK5; Alexa488-MEK5 binding to MEKK2 mutant; 290,000 compounds, 0.35% hits; AID 1530, 2009; percent response, % at 10 µM; in the data active = percent response above about 24%, passing the limit was not always enough
MEKK2 WT-MEK5 = modulators of MEK5 binding to wildtype MEKK2, primary screen, biochemical, multiplex bead flow cytometry, Alexa488-MEK5 | Alexa488-MEK5 binding to MEKK2 WT; actives lie on both sides | 290,000 compounds, 1.1% hits | binding response (% of control), % at 10 µM | AID 1531, 2009; in the data active = binding response below about 67% or above about 130%
Pf gamet viab = late stage P. falciparum gametocyte viability inhibitors, primary screen, ATP luminescence, HTS. P. falciparum stage V gametocytes, 24 h. inhibition, % at 10.9 µM. 150,000 compounds, 0.065% hits. AID 743093, 2013;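 active = inhibition above the mean plus 3 SD of compounds within the control limits, set per campaign, cut at about 38% in these data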;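 note: 0% = DMSO wells and 100% = medium only without gametocytes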
MEKK3 PB1 HTS = modulators of MEKK3-MEK5 PB1 binding, primary screen, biochemical, wildtype MEKK3, multiplex bead flow cytometry, Alexa488-MEK5. Mitogen-activated protein kinase kinase kinase 3 (Homo sapiens), Q99759. bead-based flow cytometry, Alexa488-MEK5 binding to MEKK3; actives lie on both sides; 0 = blocked by unlabeled MEK5, 100 = vehicle. binding response (% of control), % at 10 µM. 290,000 compounds, 1.4% hits;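 active = binding response more than 3 SD above or below the average of its plate-row segment, actives on both sides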;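 note: Alexa488 bead fluorescence after subtracting the streptavidin-only scavenger bead signal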
Target sequence (Q99759 whole entry, looked up): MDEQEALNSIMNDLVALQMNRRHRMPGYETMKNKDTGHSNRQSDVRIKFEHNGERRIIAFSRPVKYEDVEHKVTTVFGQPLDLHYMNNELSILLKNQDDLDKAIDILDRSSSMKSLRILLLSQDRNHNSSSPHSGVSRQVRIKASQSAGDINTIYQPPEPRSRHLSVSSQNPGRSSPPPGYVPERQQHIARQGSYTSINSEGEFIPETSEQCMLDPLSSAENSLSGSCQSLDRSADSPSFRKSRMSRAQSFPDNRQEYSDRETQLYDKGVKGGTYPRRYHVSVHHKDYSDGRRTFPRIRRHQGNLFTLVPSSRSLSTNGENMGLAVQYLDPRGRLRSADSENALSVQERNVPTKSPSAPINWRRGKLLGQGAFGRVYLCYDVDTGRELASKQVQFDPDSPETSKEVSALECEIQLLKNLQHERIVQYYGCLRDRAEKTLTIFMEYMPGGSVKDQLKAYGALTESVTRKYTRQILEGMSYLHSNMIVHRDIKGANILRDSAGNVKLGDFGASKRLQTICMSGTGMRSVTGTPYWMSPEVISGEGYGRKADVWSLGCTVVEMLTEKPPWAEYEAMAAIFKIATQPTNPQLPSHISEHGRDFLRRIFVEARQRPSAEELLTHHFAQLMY
Arbovirus inh = antivirals against arbovirus infection, primary screen, cell-based, full library, 10K replicate subset; arbovirus infection cell-based antiviral screen; inhibition, % at 10 µM; 200,000 compounds, 0.37% hits; in the data active = inhibition above about 30%
MEKK2wt confirm = modulators of MEK5 binding to wildtype MEKK2, confirmation, biochemical, single concentration, multiplex bead flow cytometry; shares compounds with MEKK3 PB1 HTS; Alexa488-MEK5 binding to MEKK2 WT; actives lie on both sides; binding response (% of control), % at 10 µM; 5,900 compounds, 2.4% hits; in the data active = binding response below about 16% or above about 210%; inactive = in between
MEKK2mut confirm = mutant MEKK2 PB1-MEK5 binding signal retest – biochemical, single concentration, multiplex bead flow cytometry, confirmation; shares compounds with MEKK3 PB1 HTS; Alexa488-MEK5 binding to MEKK2 mutant; percent response, % at 10 µM; 5,900 compounds, 2% hits; AID 1893, 2009; in the data active = percent response mostly above about 71%, no sharp cut-off; inactive = mostly below about 38%;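 note: higher means compound restores mutant binding toward wildtype level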
MEKK3-MEK5 inh = MEKK3 wild-type PB1 binding to MEK5, inhibitors, confirmation, biochemical, bead multiplex flow cytometry, single concentration, wildtype; shares compounds with MEKK3 PB1 HTS; Alexa488-MEK5 binding to MEKK3; stronger effect = lower value; binding response (% of control), % at 10 µM; 5,900 compounds, 1.8% hits; AID 1894, 2009;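 active = binding response below 72% of control, or above a set upper limit, though filed actives all read lower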;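 note: 100% = DMSO only wells and 0% = binding blocked by excess unlabeled MEK5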
The depositor's hits bear a star; nt = no result shown; ! = not confirmed by another sample; [ ] = another dose, or the depositor's remark.

SMILES | MEKK2mut PB1 HTS | MEKK2 WT-MEK5 | Pf gamet viab | MEKK3 PB1 HTS | Arbovirus inh | MEKK2wt confirm | MEKK2mut confirm | MEKK3-MEK5 inh
CCOC(=O)CC(NC(=O)c1cc2cc(Cl)cc(Cl)c2oc1=O)c1cccc([N+](=O)[O-])c1 (centres undefined) | 1 | 79 | 16 | 53*[inhibitor] | -6 | 99 | -5 | 101
CN(Cc1ccccc1)CC(O)COc1ccc(CNCCOc2cccnc2)cc1 (centres undefined) | 13 | 133 | -8 | 105 | -2 | nt | nt | nt
CCOC(=O)C1CCCCN1S(=O)(=O)c1cc2c(cc1C)NC(=O)CO2 (centres undefined) | -1 | 98 | nt | 97 | nt | nt | nt | nt
Cc1nc2ccccc2nc1OCc1cccc(Cl)c1 | -1 | 102 | 8 | 128* | 8 | 104 | 5 | 106
C=CCC1(CC=C)CCCN1C(=O)c1cc(COc2ccccc2SC)on1 | -4 | 104 | nt | 98 | nt | nt | nt | nt
Cc1ccc(CNc2cc(-c3nn4c(C)nnc4s3)ccc2C)s1 | 0 | 100 | nt | 102 | -9 | nt | nt | nt
COc1ccc(-c2ccc(/C=C3/C(=N)N4C=CSC4=NC3=O)o2)c([N+](=O)[O-])c1 | -1 | 97 | -9 | 134* | -12 | 95 | -4 | 94
Cc1nn(-c2ccccc2)c(N)c1C(c1ccc(C(C)C)cc1)c1c(C)nn(-c2ccccc2)c1N | 0 | 106 | nt | 146* | -31 | 96 | 0 | 97
O=C(O)CCn1c(CO)nc2ccccc21 | -1 | 107 | 7 | 129* | 12 | 106 | 5 | 105
COc1ccccc1N1CCN(C(=O)c2ccc(CSc3ccccc3)cc2)CC1 | 0 | 107 | -14 | 128* | -10 | 100 | 1 | 104
Brc1cccc(/C=N/Nc2nn[nH]n2)c1 | -3 | 97 | -6 | 96 | -4 | nt | nt | nt
O=C(COC(=O)c1cc(=O)[nH]c2ccccc12)c1cccs1 | -6 | 105 | nt | 98 | -4 | nt | nt | nt
CCOC(=O)c1nn(-c2cccc(OC)c2)c2nc(Nc3ccccc3)cc(=O)n12 | 2 | 103 | 5 | 107 | -8 | nt | nt | nt
Cc1ccc(-n2nnc3c(=O)n(Cc4ccccn4)cnc32)cc1C | 175* | 97 | nt | 109 | 3 | 96 | 2 | 102
CCc1ccc(NC(=O)Nc2cc(C(=O)O)ccc2N2CC3CC(C2)c2cccc(=O)n2C3)cc1 (centres undefined) | 4 | 99 | nt | 104 | nt | nt | nt | nt
COc1ccc(N2C(=O)CC(Sc3ncn[nH]3)C2=O)c(OC)c1 (centres undefined) | 11 | 116 | nt | 122* | 5 | 102 | -2 | 101
N=C1C(c2ccccc2)=C(O)CN1CCCO | -3 | 105 | -23 | 120 | 5 | nt | nt | nt
Cc1ccc(Sc2ncccc2C(=O)NCc2cc([N+](=O)[O-])ccc2O)cc1C | 2 | 102 | nt | 103 | nt | nt | nt | nt
CN(Cc1cnccn1)Cc1cn(Cc2ccccc2)nc1-c1ccc2c(c1)OCO2 | -6 | 91 | 13 | 97 | 0 | nt | nt | nt
O=C(NC(=O)c1csnn1)Nc1ccccc1Cl | -3 | 102 | nt | 101 | nt | nt | nt | nt
Cn1cc(CNC(=O)c2sc3cccc(Cl)c3c2Cl)cn1 | 11 | 102 | 2 | 131* | -6 | 96 | 2 | 101
Cc1ccc(NC(=O)c2snc3ccc(Cl)cc23)cc1C | -1 | 102 | -8 | 131* | -10 | 100 | -3 | 98
CCC(=O)Nc1ccc2c(c1)ncn2C | -5 | 81 | -9 | 75*[inhibitor] | 4 | 108 | 1 | 103
CCCCCc1ccc(OCCOCCn2c[n+](C)c3ccccc32)c(CCCCC)c1 | 23 | 232* | nt | 79 | -31 | 186 | 52 | 106
O=C(Nc1ccccc1F)C1CC1c1ccccc1 (centres undefined) | -1 | 97 | 23 | 98 | -12 | nt | nt | nt
SMILES | MEKK2mut PB1 HTS | MEKK2 WT-MEK5 | Pf gamet viab | MEKK3 PB1 HTS | Arbovirus inh | MEKK2wt confirm | MEKK2mut confirm | MEKK3-MEK5 inh
CC(C)CCn1c(=O)c2sccc2n2c(CCCC(=O)N3CCN(c4ccccn4)CC3)nnc12 | 4 | 106 | nt | 105 | nt | nt | nt | nt
C#CCOCCOCCOCCNc1nc(N2CCN(C(=O)C(Cc3ccc(O)cc3)n3cc(C(N)C(C)CC)nn3)CC2)nc(N2CCN(C(=O)C(Cc3ccc(O)cc3)n3cc(C(N)C(C)CC)nn3)CC2)n1 (centres undefined) | 31 | 145* | nt | 111 | -7 | 146 | 28 | 112
Cc1cc(OCC(=O)NC(C)(C)C)ccc1Cl | 1 | 105 | -18 | 128* | -7 | 99 | 3 | 103
CCOC(=O)c1c(-c2ccccc2)csc1N1C(=O)Nc2ccccc2N1O | -5 | 100 | -3 | 109 | 21 | nt | nt | nt
CCN(CC)CCNC(=O)c1cc(-c2ccc(Br)s2)nc2ccccc12 | 43* | 141* | nt | 100 | nt | 156 | 34 | 107
CSc1ccc(/C=N/NC(=O)CN2CCN(Cc3ccc(Cl)cc3)CC2)cc1 | 2 | 111 | 2 | 137* | 12 | 111 | 9 | 103
C#CCOCCOCCOCCNc1nc(N2CCN(C(=O)[C@H]([C@@H](C)CC)n3cc([C@@H](N)Cc4ccc(O)cc4)nn3)CC2)nc(N2CCN(C(=O)[C@H](CCCCN)n3cc([C@@H](N)CC(C)C)nn3)CC2)n1 | 79* | 221* | nt | 113 | -2 | 183 | 110* | 108
CN(C)CCNC(=O)C1CCN(S(=O)(=O)c2ccc3ccccc3c2)CC1 | 7 | 106 | nt | 98 | nt | nt | nt | nt
CN(Cc1nccn1C)C(=O)CC1C(=O)NCCN1CC(c1ccccc1)c1ccccc1 (centres undefined) | -13 | 91 | -14 | 102 | 2 | nt | nt | nt
CC(C)N=c1cc2n(-c3ccc(Cl)cc3)c3ccccc3nc-2cc1Nc1ccc(Cl)cc1 | 22 | 114 | nt | 70*[inhibitor] | nt | 95 | 14 | 53*
O=C(/C=C/c1ccccc1Cl)N(Cc1ccccc1)C1CCS(=O)(=O)C1 (centres undefined) | 0 | 103 | 30 | 138* | -5 | 101 | -2 | 100
COc1cc(/C=C/C(=O)c2ccc3c(c2)OCO3)cc(Cl)c1O | -3 | 97 | nt | 101 | nt | nt | nt | nt
Cc1cccc(N2CCN(C(=O)CN3C(=O)C4CC=CCC4C3=O)CC2)c1C (centres undefined) | -2 | 85 | -19 | 67*[inhibitor] | 9 | 96 | 4 | 101
CCCCCCCCCCCCCCCCn1cc[n+](CC(C)=O)c1 | 89* | 220* | nt | 109 | -32 | 203 | 68 | 108
O=C(NC1CCCCC1)c1cc(-c2ccccc2O)on1 | -8 | 95 | nt | 96 | nt | nt | nt | nt
